From the supplement of paper PMC4466236
The full ranking holds about 33,000 sequences; the median of “E-score (dimensionless, -0.5 to 0.5)” is about -0.058, and the highest 2% start at about 0.35. The sample holds the highest values, similar sequences and a random draw of the others, so the mix is not that of the screen.

These sequences were tested on MvaT (assay: PBM 8-mer E-score (mean of HK and ME arrays) (E-score (dimensionless, -0.5 to 0.5)); higher = stronger relative binding preference).
How it was run: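 Full-length P. aeruginosa MvaT carrying an N-terminal glutathione S-transferase tag was tested by protein binding microarray following a previously described protocol. Two universal double-stranded 60-mer arrays, ME and HK, were used, each with a constant 25-mer primer region and a variable 35-mer region covering all 8-mers. The rank-based E-score is the mean of the two arrays, parsed with a custom script. Its range runs from -0.5 to 0.5 for each 8-mer.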

Row | Sequence | PBM 8-mer E-score
1 | CTCATAAC | -0.0784
2 | CATTGTAC | 0.151
3 | CTAGTTAA | 0.36
4 | AACAAAAA | 0.239
5 | ATTATTTC | 0.352
6 | AGTTAATG | 0.271
7 | ACTATTAC | 0.32
8 | ATTCATTA | 0.219
9 | ATTTTAAG | 0.225
10 | GAAATATC | 0.227
11 | ACTAACTC | 0.118
12 | CATATAGA | 0.187
13 | GAGCAAAC | -0.0867
14 | ACAACCTG | -0.038
15 | AAACAACA | 0.214
16 | AAAATAGT | 0.228

Row | Sequence | PBM 8-mer E-score
17 | ATCATTCC | -0.0603
18 | GATAACGA | 0.0582
19 | GATTTAAA | 0.395
20 | CTTGTCGC | -0.147
21 | GCATACTA | 0.186
22 | GTATTTGA | 0.319
23 | AACCTCCA | -0.115
24 | CTTTATTA | 0.402
25 | CAGCAAAC | 0.014
26 | GGCAATAA | 0.228
27 | ATGTTAAT | 0.39
28 | ACTCAGTA | 0.118
29 | ATAAGTCA | 0.17
30 | GAATAATA | 0.446
31 | GCCCGACC | -0.267
32 | AAAGCGTT | 0.0685
